Assay outcomes: PubChem, several laboratories
Only some compounds are listed: those with a hit (about 22% of all), similar ones and a draw of the others.
F-actin modifier: modifiers of cytoskeleton assembly | hit rate 0.18% among 91,000 | inhibition, % at 2 µM | HUVEC TNFa F-actin phalloidin imaging, high content;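 active means inhibition above the batch mean plus 3 SD and confirmed as a hit by visual image inspection, cut at about 30% in these data, passing the limit was not always enough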
E-sel TNF inh: TNF alpha driven E-selectin expression inhibition; HUVEC TNFa-induced E-selectin immunofluorescence, high content; inhibition, % at 2 µM; hit rate 0.71% among 120,000; AID 1246;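 active means inhibition above the batch mean plus 3 SD, and confirmed as a hit on visual image review, cut at about 43% in these data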;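 further: 0% = TNF-stimulated DMSO wells and 100% = unstimulated control wells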
CYP2C9 inh: human CYP2C9 inhibition; inhibition, % at 5 µM; P11712; hit rate 20% among 96,000; CYP2C9 Supersomes, luciferin-H conversion, luminescence; AID 777;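 active means blocking of liver enzyme CYP2C9 beyond about 50% at 5 µM, limit read from the data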
Target sequence (P11712 whole entry, looked up): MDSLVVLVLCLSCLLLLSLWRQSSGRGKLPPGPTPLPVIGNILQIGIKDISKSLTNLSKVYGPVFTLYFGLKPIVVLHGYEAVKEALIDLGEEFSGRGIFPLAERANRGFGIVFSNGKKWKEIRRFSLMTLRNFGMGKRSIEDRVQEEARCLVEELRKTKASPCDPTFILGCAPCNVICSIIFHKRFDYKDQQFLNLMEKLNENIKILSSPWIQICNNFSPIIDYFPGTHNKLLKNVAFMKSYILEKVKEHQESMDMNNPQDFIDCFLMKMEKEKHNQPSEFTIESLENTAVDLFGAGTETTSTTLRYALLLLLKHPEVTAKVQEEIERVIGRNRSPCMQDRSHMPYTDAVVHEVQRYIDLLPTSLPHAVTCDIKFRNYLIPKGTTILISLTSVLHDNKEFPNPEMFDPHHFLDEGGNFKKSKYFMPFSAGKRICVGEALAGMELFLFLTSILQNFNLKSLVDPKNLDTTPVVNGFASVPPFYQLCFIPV
CYP2C19 act: activators of human cytochrome P450 2C19; P33261; recombinant CYP2C19, luciferin-H EGE luminescence; hits give high values; 0 = fully inhibited enzyme, 1 = untreated enzyme; activation factor at 5 µM; 96,000 tested, under 10 active;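 active means activation factor of at least 2 at 5 µM in the primary screen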;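 further: 0 = wells with 2.5 mM tranylcypromine and 1 = vehicle-only wells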
CYP2C9 act: activators of human CYP2C9; P11712; recombinant CYP2C9, luciferin-H conversion, luminescence; hits give high values; factor 1 = untreated enzyme, 0 = blocked; activation factor at 5 µM; hit rate 1.4% among 96,000; AID 1024;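 active means activation factor of 2 or more for CYP2C9 at a 5 µM dose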;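 further: 0 = sulfaphenazole-blocked wells and 1 = vehicle-only wells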
CYP2C19 inh: blocks human cytochrome P450 2C19. P33261. CYP2C19 Supersomes, luciferin-H EGE luminescence, 30 min. inhibition, % at 5 µM. hit rate 21% among 96,000;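 active means CYP2C19 inhibition above a set limit at 5 µM in the primary screen, cut at about 50% in these data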;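 further: plate controls were negative control wells for no effect and 2.5 mM tranylcypromine positive control for full effect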
* = called active by the depositor; · = no result given.

SMILES	F-actin modifier	E-sel TNF inh	CYP2C9 inh	CYP2C19 act	CYP2C9 act	CYP2C19 inh
COc1ccc(-c2nc(N)ncc2-c2csc(C)n2)c(O)c1	-18	0	3	0.1	1	87*
CC(C)(C)c1nc(CN2CCCCC2)cc(CN2CCCCC2)c1O	10	·	3	0.8	1	20
CCOC(=O)CSc1nc2cc(C(=O)NCc3ccco3)ccc2c(=O)n1-c1ccc(F)cc1	·	·	-8	1	1.1	-1
COc1ccc(Cn2c(SCC(=O)NCc3ccco3)nc3ccsc3c2=O)cc1	-5	·	40	0.6	0.6	45
O=S(=O)(Nc1ccccc1Cl)c1ccc(F)cc1	8	26	51*	0.1	0.5	89*
CC(=O)c1nn(-c2cccc(Cl)c2)cc1C(=O)c1ccco1	-1	9	-21	0.9	1.2	6
Cc1ccc(S(=O)(=O)N2CCN(Cc3cc(C(C)C)ccc3O)CC2)cc1	8	-40	51*	0.7	0.5	28
C=CCc1cccc(CNc2c(C)n(C)n(-c3ccccc3)c2=O)c1O	15	-6	12	0.4	0.9	56*
CC1(CC(=O)N/N=C/c2ccc(-c3cccc(C(F)(F)F)c3)o2)OCCO1	·	-3	·	·	·	·
Cc1cc(S(=O)(=O)Nc2ccc3ccccc3c2)c(C)s1	·	2	64*	0.1	0.4	93*
Cn1c(CN2CCOCC2)c(C#N)c2ccccc21	-17	3	-79	0.1	1.8	88*
CCOC(=O)/C=C1\SCC(=O)N1CCOc1cccc(Br)c1	·	-15	80*	0.2	0.2	82*
CCOC(=O)N1CCN(S(=O)(=O)c2ccc(Br)s2)CC1	-12	16	81*	0.1	0.2	88*
CC(C(=O)NC1=NCCS1)N1C(=O)C2CC=CCC2C1=O (stereo not drawn)	5	·	2	1.1	1	-8
Cc1cc(C)nc(N2CCN(c3nnnn3-c3ccccc3)CC2)n1	37	-1	85*	0.6	0.1	45
CCOc1ccccc1NC(=O)CCSc1nc2n[nH]c(C)c2c(=N)n1-c1ccccc1Cl	·	-38	77*	0.3	0.2	71*
Cn1cnnc1SCC(=O)Nc1ccc2nc(SCc3cccc4ccccc34)sc2c1	-8	9	38	0.4	0.6	59*
CCCCOC(=O)c1c(C)oc2ccc(NS(=O)(=O)c3ccc4c5c(cccc35)C(=O)N4)cc12	10	13	96*	0.3	0	66*
Clc1ccc(-c2nn3c(-c4ccccc4)nnc3s2)cc1	·	-36	40	0.2	0.6	81*
O=C(Nc1ccc(N2CCOCC2)cc1)C1(S(=O)(=O)c2ccccc2)CC1	·	-16	-1	0.9	1	10
O=C(CN(Cc1ccco1)S(=O)(=O)c1ccccc1)N/N=C/c1cccc(O)c1	-14	-22	30	0.8	0.7	16
Cc1cccc(CN2C(=O)CCSc3ccc(Cl)cc32)c1	10	-9	32	0.3	0.7	67*
CN(C)S(=O)(=O)c1cccc(NC(=O)CCSc2ccc(Cl)cc2)c1	·	-2	·	·	·	·
O=[N+]([O-])c1ccc(N2CCN(c3ccc(Cl)nn3)CC2)c(Cl)c1	-1	12	36	1.1	0.6	-8
O=C(NC1CCS(=O)(=O)C1)c1cccnc1 (stereo not drawn)	·	7	·	·	·	·
SMILES	F-actin modifier	E-sel TNF inh	CYP2C9 inh	CYP2C19 act	CYP2C9 act	CYP2C19 inh
O=C(/C=C/c1ccc(Cl)cc1)c1cccnc1	5	11	52*	0.1	0.5	94*
Cc1cc(C(=O)COC(=O)c2n[nH]c3ccccc23)c(C)n1C	28	-30	-63	0.6	1.6	43
C/C(=N\NC(=O)c1cccnc1)c1cc(C)oc1C	·	6	·	·	·	·
CCOC(=O)C1CCN(S(=O)(=O)c2cc(Cl)c(C)cc2OC)CC1	-8	-6	3	0	1	98*
CCCS(=O)(=O)n1nc(-c2ccc(OC)cc2OC)cc1N	·	-47	·	·	·	·
Cc1cc(N2CCCCC2)n2ncc(-c3ccccc3)c2n1	-5	-10	-46	1.1	1.5	-10
O=C(Nc1c(C(=O)Nc2cccc3ccccc23)cnn1-c1ccccc1)c1ccco1	-5	-19	·	·	·	·
Brc1ccc(C2NCCS2)cc1 (stereo not drawn)	·	-4	·	·	·	·
CCC1Oc2ccc(C)cc2N(CC(=O)NCCCN2CCN(Cc3ccccc3)CC2)C1=O (stereo not drawn)	·	-13	8	0.9	0.9	10
Cc1csc(NC(=O)CSc2nc(C)nc3c2c(=O)n(C)c(=O)n3C)n1	-12	·	21	0.6	0.8	40
Cc1nc2c(C(=O)NCc3ccccc3Cl)c[nH]n2c(=O)c1Cl	-3	·	92*	0.7	0.1	30
CCOC(=O)Cn1c(=O)c2c(nc(N3CCCCC3)n2Cc2ccccc2)n(C)c1=O	14	17	31	0.8	0.7	17
Cc1ccc(-c2nnc(CSc3nc(C)nc4sc(C)c(C)c34)o2)cc1	·	·	-12	1.1	1.1	-8
Cc1ccc(/C(O)=C2\C(=O)C(=O)N(c3cc(C)on3)C2c2cccc(Cl)c2)cc1 (stereo not drawn)	7	-11	39	0.9	0.6	8
Cc1nc2sc(C(=O)OCC(=O)N3c4ccccc4CC3C)c(C)c2c(=O)[nH]1 (stereo not drawn)	·	-2	·	·	·	·
COc1ccc(N(C(=O)Cn2nnc3ccccc32)C(C(=O)NCc2ccco2)c2cccnc2)cc1 (stereo not drawn)	1	-13	7	0.2	0.9	78*
CCOC(=O)c1sc2ncn(C(CC)C(=O)OCC)c(=O)c2c1C (stereo not drawn)	-26	3	83*	0.4	0.2	60*
CC1(C)Cc2nc3sc4c(OCc5ccccc5)ncnc4c3cc2CO1	10	47	30	0.6	0.7	42
CCOC(=O)c1ccc(N2C(=O)c3n[nH]c(C)c3C2c2ccccn2)cc1 (stereo not drawn)	2	·	69*	0.6	0.3	42
CN(C)/C=N/c1sc2c(c1C#N)CCCCC2	·	-6	·	·	·	·
O=S(=O)(c1ccc(OCc2nc3ccccc3s2)c(Cl)c1)N1CCOCC1	·	10	43	0.7	0.6	26
CCn1c(=O)cc(SCC(=O)Nc2cccc(SC)c2)c2ccccc21	-9	29	-39	0.9	1.4	9
Fc1cccc(C2CC(c3cccc(Br)c3)Nc3nnnn32)c1 (stereo not drawn)	·	-50	95*	0	0.1	95*
CCC12CN(C(=O)c3ccc(OC)cc3)CC(CC)(CN(C(=O)c3ccc(OC)cc3)C1)C2=O	33	40	9	0.4	0.9	58*
O=C(O)c1ccc(NS(=O)(=O)/C=C/c2ccccc2)cc1O	1	1	55*	0.9	0.4	12
Cc1nnc(SCCn2c(Br)nc3c2c(=O)[nH]c(=O)n3C)s1	-19	17	14	1	0.9	1
